Assays:
Experiment in all cases: DAPPL (digital affinity profiling via proximity ligation, sequencing); 10 mM Tris-HCl pH 7.5, 50 mM NaCl, 1 mM DTT, 4% glycerol, room temperature, 30 min; GST-TFs on glutathione beads, 16-mer random dsDNA library, 0.1% formaldehyde crosslink after washing; high values mean tight binding
Settings in all cases: protein: recombinant; tags: N-terminal GST; dsDNA, one strand shown
FLI1 = target: T1, FLI1 (Homo sapiens, UniProt Q01543 1-452)
T1 sequence: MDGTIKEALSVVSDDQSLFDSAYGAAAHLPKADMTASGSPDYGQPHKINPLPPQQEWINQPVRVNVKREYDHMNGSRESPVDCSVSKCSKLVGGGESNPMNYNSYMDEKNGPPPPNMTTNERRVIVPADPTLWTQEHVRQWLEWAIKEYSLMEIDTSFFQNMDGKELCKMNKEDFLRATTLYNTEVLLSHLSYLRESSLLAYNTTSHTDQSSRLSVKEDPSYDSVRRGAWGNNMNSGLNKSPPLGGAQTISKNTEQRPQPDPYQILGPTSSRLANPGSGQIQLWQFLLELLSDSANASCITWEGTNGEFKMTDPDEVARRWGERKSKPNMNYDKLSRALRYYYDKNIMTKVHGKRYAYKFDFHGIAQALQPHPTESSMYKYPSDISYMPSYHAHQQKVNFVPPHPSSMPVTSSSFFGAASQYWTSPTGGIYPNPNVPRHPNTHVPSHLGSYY
Outline: (§1)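 GST fusions of human transcription factors were expressed in yeast and captured with glutathione beads. Once given DNA barcodes and pooled alongside a tag-only sample, they were incubated for 30 min at room temperature with 200 nmole of a random double-stranded 16-mer DNA library in Tris/NaCl/DTT/glycerol buffer, then washed, crosslinked (0.1% formaldehyde), proximity-ligated, PCR-amplified and sequenced on an Illumina NextSeq500. The binding signal of each hexamer is its read frequency for a factor divided by its frequency for the tag-only sample.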

ELK1 = target: T2, ELK1 (Homo sapiens, UniProt P19419 1-428)
T2 sequence: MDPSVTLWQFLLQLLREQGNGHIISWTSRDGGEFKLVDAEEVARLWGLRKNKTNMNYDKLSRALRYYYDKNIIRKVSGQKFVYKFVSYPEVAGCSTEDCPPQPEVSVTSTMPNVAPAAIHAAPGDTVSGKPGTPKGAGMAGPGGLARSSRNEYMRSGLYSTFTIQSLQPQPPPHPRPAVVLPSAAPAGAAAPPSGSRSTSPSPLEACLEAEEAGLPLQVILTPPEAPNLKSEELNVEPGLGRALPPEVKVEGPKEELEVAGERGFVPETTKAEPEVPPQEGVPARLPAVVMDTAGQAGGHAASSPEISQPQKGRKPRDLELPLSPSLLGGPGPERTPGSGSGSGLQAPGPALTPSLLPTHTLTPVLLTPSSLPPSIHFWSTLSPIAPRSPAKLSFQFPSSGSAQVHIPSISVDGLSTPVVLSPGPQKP
Outline: as §1

GABPA = target: T3, GABPA (Homo sapiens, UniProt Q06546 1-454)
T3 sequence: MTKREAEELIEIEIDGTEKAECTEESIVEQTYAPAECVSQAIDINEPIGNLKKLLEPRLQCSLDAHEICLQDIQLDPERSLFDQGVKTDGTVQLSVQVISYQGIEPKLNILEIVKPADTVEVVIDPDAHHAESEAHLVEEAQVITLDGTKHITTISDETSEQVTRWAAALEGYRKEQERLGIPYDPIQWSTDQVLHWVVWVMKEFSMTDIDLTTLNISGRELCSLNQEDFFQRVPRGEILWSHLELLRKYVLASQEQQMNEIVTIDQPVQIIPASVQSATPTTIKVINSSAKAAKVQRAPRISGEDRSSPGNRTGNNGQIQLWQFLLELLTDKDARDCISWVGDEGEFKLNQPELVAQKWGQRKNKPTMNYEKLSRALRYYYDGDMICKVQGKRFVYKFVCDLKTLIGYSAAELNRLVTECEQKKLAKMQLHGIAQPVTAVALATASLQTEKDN
Outline: as §1

ERG = target: T4, ERG (Homo sapiens, UniProt P11308 1-479)
T4 sequence: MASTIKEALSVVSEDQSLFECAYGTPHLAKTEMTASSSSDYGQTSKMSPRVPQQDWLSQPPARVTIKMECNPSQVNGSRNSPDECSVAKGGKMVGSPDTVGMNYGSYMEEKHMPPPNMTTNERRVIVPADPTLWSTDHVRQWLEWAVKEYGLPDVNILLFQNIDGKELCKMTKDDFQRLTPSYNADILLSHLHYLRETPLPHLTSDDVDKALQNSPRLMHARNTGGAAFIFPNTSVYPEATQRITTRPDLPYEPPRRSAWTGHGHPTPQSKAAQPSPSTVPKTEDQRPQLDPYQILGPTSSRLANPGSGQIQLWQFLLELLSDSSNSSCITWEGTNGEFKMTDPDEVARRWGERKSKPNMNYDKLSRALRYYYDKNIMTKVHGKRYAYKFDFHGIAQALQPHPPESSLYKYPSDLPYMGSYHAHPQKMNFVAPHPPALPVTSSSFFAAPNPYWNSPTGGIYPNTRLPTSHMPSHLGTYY
Outline: as §1

ELF1 = ELF1 (Homo sapiens, UniProt P32519 1-619)
ELF1, sequence (P32519 whole entry): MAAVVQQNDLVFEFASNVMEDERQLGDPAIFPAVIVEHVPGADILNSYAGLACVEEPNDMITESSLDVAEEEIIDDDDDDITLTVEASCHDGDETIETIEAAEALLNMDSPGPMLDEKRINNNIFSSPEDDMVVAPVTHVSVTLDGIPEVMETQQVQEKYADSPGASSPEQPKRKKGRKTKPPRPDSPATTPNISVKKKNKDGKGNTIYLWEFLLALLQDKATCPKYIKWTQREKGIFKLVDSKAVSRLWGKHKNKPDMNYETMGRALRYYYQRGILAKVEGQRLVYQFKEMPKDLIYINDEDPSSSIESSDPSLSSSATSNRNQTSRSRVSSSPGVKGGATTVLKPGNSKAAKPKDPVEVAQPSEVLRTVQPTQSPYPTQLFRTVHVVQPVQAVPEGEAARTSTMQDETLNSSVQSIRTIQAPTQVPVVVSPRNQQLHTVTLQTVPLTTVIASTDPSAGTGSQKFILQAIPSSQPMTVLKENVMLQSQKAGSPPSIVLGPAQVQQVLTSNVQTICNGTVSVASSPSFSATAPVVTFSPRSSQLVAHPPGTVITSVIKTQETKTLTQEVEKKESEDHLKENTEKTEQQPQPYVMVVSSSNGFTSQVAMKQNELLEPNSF
Outline: as §1

EHF = target: T5, EHF (Homo sapiens, UniProt Q9NZC4 1-300)
T5 sequence: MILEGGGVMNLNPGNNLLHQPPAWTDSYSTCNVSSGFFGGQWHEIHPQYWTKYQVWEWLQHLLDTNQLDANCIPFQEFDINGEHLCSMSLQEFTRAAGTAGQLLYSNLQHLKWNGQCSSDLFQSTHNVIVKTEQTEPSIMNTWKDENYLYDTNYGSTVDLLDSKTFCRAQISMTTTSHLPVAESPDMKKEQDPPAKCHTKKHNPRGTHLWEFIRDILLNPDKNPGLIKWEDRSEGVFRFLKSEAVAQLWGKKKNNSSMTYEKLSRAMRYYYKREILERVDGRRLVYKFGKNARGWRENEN
Outline: as §1

SPI1 = SPI1 (Homo sapiens, UniProt P17947 1-270)
Outline: as §1

SPIB = SPIB (Homo sapiens, UniProt Q01892 1-262)
SPIB, sequence (Q01892 whole entry): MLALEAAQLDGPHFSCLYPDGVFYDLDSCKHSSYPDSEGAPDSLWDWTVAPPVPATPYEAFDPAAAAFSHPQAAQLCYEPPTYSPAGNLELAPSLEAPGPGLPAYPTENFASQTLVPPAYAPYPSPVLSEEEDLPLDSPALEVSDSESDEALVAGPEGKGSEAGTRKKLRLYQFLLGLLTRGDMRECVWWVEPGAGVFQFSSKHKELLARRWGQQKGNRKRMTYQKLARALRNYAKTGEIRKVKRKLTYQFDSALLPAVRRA
Outline: as §1

ELK3 = target: T6, ELK3 (Homo sapiens, UniProt P41970 1-407)
T6 sequence: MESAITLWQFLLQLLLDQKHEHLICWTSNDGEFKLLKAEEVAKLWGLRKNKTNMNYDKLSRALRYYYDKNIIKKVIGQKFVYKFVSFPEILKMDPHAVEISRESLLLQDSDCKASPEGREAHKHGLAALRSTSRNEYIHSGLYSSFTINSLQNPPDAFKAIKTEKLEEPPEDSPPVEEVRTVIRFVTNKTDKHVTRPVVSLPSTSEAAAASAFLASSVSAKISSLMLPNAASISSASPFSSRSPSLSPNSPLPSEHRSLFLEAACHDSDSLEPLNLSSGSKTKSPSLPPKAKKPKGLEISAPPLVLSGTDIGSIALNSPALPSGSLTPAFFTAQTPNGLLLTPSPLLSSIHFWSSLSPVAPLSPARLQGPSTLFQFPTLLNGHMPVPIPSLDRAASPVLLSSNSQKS
Outline: as §1

Row | Sequence | binding signal (FLI1) | binding signal (ELK1) | binding signal (GABPA) | binding signal (ERG) | binding signal (ELF1) | binding signal (EHF) | binding signal (SPI1) | binding signal (SPIB) | binding signal (ELK3)
1 | ATCCGC | 1.82 fold enrichment (6-mer frequency, TF over GST control) | 1.86 fold enrichment (6-mer frequency, TF over GST control) | 1.57 fold enrichment (6-mer frequency, TF over GST control) | 1.93 fold enrichment (6-mer frequency, TF over GST control) | 1.76 fold enrichment (6-mer frequency, TF over GST control) | 1.82 fold enrichment (6-mer frequency, TF over GST control) | 1.74 fold enrichment (6-mer frequency, TF over GST control) | 1.82 fold enrichment (6-mer frequency, TF over GST control) | 2.04 fold enrichment (6-mer frequency, TF over GST control)
2 | TTATCG | 1.17 fold enrichment (6-mer frequency, TF over GST control) | 1.28 fold enrichment (6-mer frequency, TF over GST control) | 1.3 fold enrichment (6-mer frequency, TF over GST control) | 1.3 fold enrichment (6-mer frequency, TF over GST control) | 1.25 fold enrichment (6-mer frequency, TF over GST control) | 1.25 fold enrichment (6-mer frequency, TF over GST control) | 1.15 fold enrichment (6-mer frequency, TF over GST control) | 1.13 fold enrichment (6-mer frequency, TF over GST control) | 1.17 fold enrichment (6-mer frequency, TF over GST control)
3 | GCACTT | 1.61 fold enrichment (6-mer frequency, TF over GST control) | 2 fold enrichment (6-mer frequency, TF over GST control) | 1.87 fold enrichment (6-mer frequency, TF over GST control) | 1.93 fold enrichment (6-mer frequency, TF over GST control) | 1.77 fold enrichment (6-mer frequency, TF over GST control) | 1.79 fold enrichment (6-mer frequency, TF over GST control) | 2.23 fold enrichment (6-mer frequency, TF over GST control) | 1.7 fold enrichment (6-mer frequency, TF over GST control) | 1.99 fold enrichment (6-mer frequency, TF over GST control)

Reference: article PMC7862700, “An all-to-all approach to the identification of sequence-specific readers for epigenetic DNA modifications on cytosine”
